40 compounds from PubChem BioAssay (NCATS) can be followed below.

The structures appear in SMILES notation. Inconclusive results are not listed. Values without a mark were called inactive. The source made the active and inactive calls. Calls come from the whole dose curve; as a rule, active = well fitted inhibition curve with a large enough effect; inconclusive = small, poorly fitted or top-dose-only effect; inactive = flat fitted curve, though single readings scatter.
% is set by controls: 0 for no effect and ±100 for the full control effect.

Chain of Calcium and integrin-binding protein 1 (Homo sapiens) (Q99828 whole entry, looked up): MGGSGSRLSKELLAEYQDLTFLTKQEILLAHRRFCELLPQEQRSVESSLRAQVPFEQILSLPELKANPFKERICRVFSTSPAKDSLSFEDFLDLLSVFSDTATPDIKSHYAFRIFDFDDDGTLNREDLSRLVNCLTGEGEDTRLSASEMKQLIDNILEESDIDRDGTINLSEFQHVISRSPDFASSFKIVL

This assay has as its target Calcium and integrin-binding protein 1 (Homo sapiens) (UniProt Q99828). Put plainly: Primary qHTS for Identification of Calcium Integrin Binding Protein 1 (CIB1) Competitor (AID 1508620).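 Note: GST tagged CIB1 binding a fluorescein labelled alphaIIb integrin peptide tracer; top concentration of the series differs between compounds.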 The conditions noted are these: CIB1-GST / FITC-alphaIIb peptide fluorescence polarization; series mostly up to 114 µM; activity change, negative = inhibition: at the top concentration. In outline: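 Fluorescence polarization competition: CIB1-GST (1 uM final) preincubated with compound 15 min at room temperature, then FITC-labeled alphaIIb peptide (100 nM final) added for another 15 min. Polarization read at Ex 480/Em 540.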
On the technique in general: qHTS replaces the single test concentration by a dilution series.
As for `Brc1sc2c(c1-c1nc3ccccc3s1)CCNC2`, the “activity change, negative = inhibition” value was 3.6%.
Regarding `Cc1ccc(CNc2ccc(N3CCN(C)CC3)cc2)cc1`, the “activity change, negative = inhibition” value was 1.45%.
Take `Cc1cc(-c2nc(Nc3ccc(F)c(F)c3)c3ccccc3n2)ccn1`: the “activity change, negative = inhibition” value was 14.4%.
Turning to `Cc1ccc(-c2no[n+]([O-])c2C#N)cc1`, the “activity change, negative = inhibition” value is -1.59%.
Still for that read-out and setting: to `Cc1cc(NC(=O)Nc2nnc(-c3ccncc3)s2)ccc1Br` belongs -1.1%.
`O=S(=O)(Nc1nccs1)c1ccc(NCc2cc(F)ccc2O)cc1`: the “activity change, negative = inhibition” value was -6.83%.
Still for that read-out and setting: to `CC(=O)Nc1sc2c(c1-c1cccnc1)CCNC2` belongs 7.05%; to `Cc1cc2c(s1)c1cnn(Cc3cc(F)ccc3C)c(=O)c1n2C`, -0.189%.
With `CC1=C(C(=O)Nc2ccon2)C(c2ccccc2Br)N=C(Nc2nc3ccccc3o2)N1` (stereo not given), the “activity change, negative = inhibition” value is -0.654%.
Same read-out and setting: in the case of `COc1ccc(C2c3ccc4ccccc4c3Oc3ncn(CCN4CCOCC4)c(=N)c32)cc1OC` (stereo not given) it was 3.12%; in that of `CC(C)(C)OC(=O)N1CCN(c2ccc(NCc3cnc(-c4ccc(C#N)cc4)s3)cc2)CC1`, 5.77%.
As to `Cc1ccnc(NC(=S)N2CCN(c3cccc(C(F)(F)F)n3)CC2)c1`, the “activity change, negative = inhibition” value is -8.56%.
Consider `Cc1c(C(=O)OCc2ccco2)[nH]c2c1C(=O)CC(c1ccco1)C2` (stereo not given), for which the “activity change, negative = inhibition” value was -10.1%.
`CS(=O)(=O)c1ccc(-c2csc(N3CCC(C(N)=O)CC3)n2)cc1`: the “activity change, negative = inhibition” value was 6.89%.
On to `CN(C)c1ccc2c(=O)n3nc(Nc4ccc5c(c4)CCC5)sc3nc2c1`, for which the “activity change, negative = inhibition” value was -4.24%.
As for `O=C(NCCc1nc2ccccc2n1CCOc1cccc(Br)c1)C1CCCCC1`, the “activity change, negative = inhibition” value is 4.92%.
The same measure, in the same setting: in the case of `NNc1ccc(NC(=O)c2cccs2)cn1` it was -18.6%.
The same measure, in the same setting: to `COc1ccc(C2=Nn3c(nnc3-c3ccc(OC)c(OC)c3)SC2)cc1` belongs -0.898%; to `O=C(Nc1ncc(Cc2ccc(C(F)(F)F)cc2)s1)c1cnc(-c2ccccc2)[nH]1`, -1.86%.
As for `O=[S+]([O-])(c1c(F)cccc1F)N1CCN([S+](=O)([O-])c2csc3ccccc23)CC1`, the “activity change, negative = inhibition” value is 6.05%.
Still for that read-out and setting: to `CCOC(=O)c1cccc(NS(=O)(=O)c2ccc(NC(=O)Cc3ccc(Cl)c(Cl)c3)cc2)c1` belongs 0.405%.
As for `Cn1nnnc1Sc1ncnc2scc(-c3cccc(Br)c3)c12`, the “activity change, negative = inhibition” value is 2.72%.
Take `O=C(/C=C/c1ccc(F)cc1)Nc1cccc([S+](=O)([O-])Nc2ccccc2F)c1`: the Potency result was “inactive”.
In the case of `N#Cc1ccccc1S(=O)(=O)N1CCN(S(=O)(=O)c2ccc3c(c2)OCCO3)CC1`, the “activity change, negative = inhibition” value was 0.611%.
Same read-out and setting: in the case of `O=S(=O)(NCC1CN(S(=O)(=O)c2ccc3c(c2)OCCO3)C1)c1c(F)cccc1F` it was 0.53%; in that of `N#Cc1c(-c2cccc([N+](=O)[O-])c2)no[n+]1[O-]`, -7.22%.
The same measure, in the same setting: to `O=Cc1ccc(-c2ccc3ncnc(NCc4cccs4)c3c2)o1` belongs 4.7%.
`NCCCNc1ncnc2ccc(-c3ccc4c(c3)OCO4)cc12`: the “activity change, negative = inhibition” value was 5.05%.
`COc1ccc(C2=Nn3c(nnc3-c3ccccc3C)SC2)cc1OC`: the “activity change, negative = inhibition” value is -3.78%.
Same read-out and setting: to `O=c1c2ccccc2nc2sc(Nc3cccc(-c4ccncc4)c3)nn12` belongs 8.54%.
As for `O=S(=O)(c1ccc2c(c1)OCCO2)C1CCC(S(=O)(=O)c2c(F)cccc2F)CC1` (stereo not given), the Potency result is “inactive”.
For `O=C(CN1C(=O)CC(c2ccco2)Sc2ccccc21)Nc1ccccc1F` (stereo not given), the “activity change, negative = inhibition” value is -4.31%.
Turning to `COc1ccc(C(F)(F)F)cc1NC(=O)C(OC(=O)CNC(=O)c1ccccc1)c1ccccc1` (stereo not given), the “activity change, negative = inhibition” value was 2.97%.
`CC(=O)Nc1sc2c(c1-c1ccccc1)CCN(C(=O)OC(C)(C)C)C2`: the “activity change, negative = inhibition” value was 7.21%.
For the compound `COc1ccc(C2Nc3ccccc3C(=O)N2Cc2ccncc2)cc1COc1ccc(NC(C)=O)cc1` (stereo not given), the “activity change, negative = inhibition” value was -4.08%.
`NC(=O)c1c(NC(=O)c2ccco2)sc2c1CCCC2`: the “activity change, negative = inhibition” value was -9.04%.
For the compound `Cc1cc(N2C(=O)c3ccccc3C2=O)n[nH]1`, the “activity change, negative = inhibition” value was -7.17%.
Turning to `Cc1ccnc(NC(=S)N[C@H]2CCN(c3cccc(C(F)(F)F)c3)C2)c1`, the “activity change, negative = inhibition” value was -4.59%.
Regarding `S=C(NCCCc1cnc[nH]1)NCCCN(Cc1ccc(Cl)c(Cl)c1)c1ccccn1`, the “activity change, negative = inhibition” value was -7.7%.
As to `NC(=O)N1CCN(c2nc(-c3ccc(Br)cc3)cs2)CC1`, the “activity change, negative = inhibition” value is 1.8%.
